Assay outcomes (PubChem BioAssay)
D3 antag: D3 dopamine receptor (human) antagonism; P35462; D3R cells, DiscoveRx beta-arrestin luminescence, antagonist mode; hits give low values; max response, negative = inhibition, %; 360,000 tested, 2.5% active; AID 652054; in the data active means max response below about -50%; inconclusive means no clear call, values can overlap the other calls
Target sequence (P35462 whole entry, looked up): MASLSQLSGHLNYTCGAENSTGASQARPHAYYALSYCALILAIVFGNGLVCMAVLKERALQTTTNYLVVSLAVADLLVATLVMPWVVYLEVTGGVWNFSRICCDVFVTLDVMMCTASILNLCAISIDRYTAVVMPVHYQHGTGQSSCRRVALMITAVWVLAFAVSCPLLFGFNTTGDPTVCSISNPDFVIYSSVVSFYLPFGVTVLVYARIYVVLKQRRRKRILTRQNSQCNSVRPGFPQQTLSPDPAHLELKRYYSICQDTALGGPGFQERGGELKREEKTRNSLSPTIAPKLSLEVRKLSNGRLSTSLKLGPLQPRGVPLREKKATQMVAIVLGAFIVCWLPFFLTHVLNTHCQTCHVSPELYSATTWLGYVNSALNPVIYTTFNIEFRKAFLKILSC
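Cells expressing the human receptor were seeded at 1500 cells/well, incubated overnight at 37 degrees C in 5% CO2, then exposed to library compounds with dopamine controls for 90 minutes at 37 degrees C before luminescent detection.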
DRD3 agonist: D3 dopamine receptor (human) agonism. AID 652048. 410,000 tested, 0.58% active. max activation, %. P35462. D3R DiscoveRx beta-arrestin cells, luminescence, 90 min; in the data active means max activation above about 30%
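Cells at 1500/well, incubated overnight, then treated with pinned compounds (dopamine as control) for 90 min at 37 degrees C. DiscoveRx reagent added for 30 - 60 minutes at room temperature; luminescence read.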
TGFb inhibitor: inhibitors of TGF-b signaling. 410,000 tested, 1.2% active. Potency, µM (doses to about 46.1 µM), most hits filed as inhibitors. HepG2 CAGA-GFP TGF-b/SMAD3 reporter, GFP fluorescence, 18 h; TGF-beta stimulated, 500 pg/mL final; further: nearly all actives have a fitted effect of over 65% in size
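HEPG2 CAGA-GFP reporter cells (1000/well, DMEM with 1% FBS) received compounds, then recombinant TGF-beta at 500 pg/mL final for 18 hours at 37 degrees C. Per-cell GFP summed per well was normalised to unstimulated and stimulated DMSO controls before curve fitting.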
S2 tox: viability counter-screen for ATXN expression inhibitors. S2 cells (HEK-293 line with an ATXN2-luciferase reporter) viability, CellTiter-Fluor protease fluorescence, 24 h. Potency, µM (top dose mostly 56.7 µM), actives largely listed as cytotoxic. 400,000 tested, 0.49% active. AID 651635; further: nearly all actives have a fitted effect of over 40% in size
ATXN2 expr inh: reduces ATXN2 reporter expression in HEK-293 cells | HEK-293 ATXN2-luciferase reporter, luminescence, 24 h | Potency, µM (doses to about 57 µM), actives largely listed as inhibitors | 360,000 tested, 0.72% active; further: nearly all actives have a fitted effect of over 55% in size
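ATXN2-luciferase reporter cells (luciferase flanked by upstream and downstream ATXN2 gene portions) were treated 24 h at 37 °C with compounds at up to 57 uM. SteadyGlo luminescence gave expression; GF-AFC fluorescence gave viability.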
HepG2 viability: counter-screen for TGF-b inhibitors: cytotoxicity in HepG2 cells | 410,000 tested, 0.76% active | AID 588856 | HepG2 CAGA-GFP viability, ATP luminescence, 18 h | Potency, µM (top dose mostly 46.1 µM), hits mostly cytotoxic
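CellTiter-Glo luminescence gave cytotoxicity after 18 hours at 37 degrees C. The cells were HepG2 CAGA-GFP in 1% FBS DMEM, stimulated with 500 pg/mL TGF-beta after compound addition. %Activity was normalised to no-cell wells (complete cell-killing) and DMSO (no toxicity), and curves were fitted and classified.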
Of the large screens only hits and unclear results are named; the others gave an inactive call. Most compounds without a hit are left out; they make up all but 4.8% or so of the library. Unless noted, the call rests on the fitted dose curve; in most records, active means well fitted curve in the direction sought with a large enough effect; inconclusive means small, poorly fitted or top-dose-only effect, or another doubt; inactive means no such curve, though single readings can be large; an effect the other way counts as inactive or inconclusive.

CCOc1ccccc1NC(=O)Cn1nnc2sc3c(c2c1=O)CCC(C(C)(C)C)C3 (configuration not stated)	none (no result: D3 antag)
COCCNC(=O)c1cc(-c2cccnc2)nc2ccc(Br)cc12	none (no result: S2 tox, ATXN2 expr inh)
O=c1[nH]c(Nc2ccccc2)cc2cc(Br)ccc12	none
CCc1nc2ccc(C(=O)Nc3ccc(NC(C)=O)cc3)cn2c1N(C)CCC(C)C	TGFb inhibitor inconclusive
S=C(Nc1ccc(Cl)c(Cl)c1)NC1CCN(Cc2ccccc2)CC1	D3 antag -55, TGFb inhibitor inconclusive, ATXN2 expr inh inconclusive, HepG2 viability 11µM (no result: S2 tox)
Oc1ccc(/C=N/Nc2ccnc3cc(Cl)ccc23)c(O)c1	S2 tox inconclusive (no result: ATXN2 expr inh)
Cc1ccc(OCC(=O)Nc2ccc(S(=O)(=O)N(C)C3CCN(C)CC3)cc2)c(C)c1	S2 tox inconclusive, ATXN2 expr inh inconclusive
Cc1ccc(-c2nc(-c3cc4c([nH]c3=O)CC(C)(C)CC4=O)sc2C)cc1	none (no result: D3 antag)
CCN(CC)c1nc(N)c2c(N)n(-c3ccccc3C)c(=S)c(C#N)c2c1C#N	D3 antag -82.3
Cc1ccc(CN2CCN(CC(C)C)C(CCO)C2)s1 (configuration not stated)	none
COc1cc(CN2CCc3c([nH]c4ccccc34)C2)cc(OC)c1	D3 antag -68
CCN(CC)C(=O)c1n[nH]c(=O)c2ccccc12	D3 antag -96
Cc1ccc(CNC(=O)Nc2nnc([C@@H]3C[C@H](O)[C@@H](CO)O3)s2)cc1	D3 antag -63
C#CCOCCOCCOCCNc1nc(N2CCN(C(=O)CCCCCCCCCCNC(=O)[C@H](CCCCN)n3cc(C[C@@H](C)CC)nn3)CC2)nc(N2CCN(C(=O)CCCCCCCCCCNC(=O)[C@@H]([C@H](C)O)n3cc(C)nn3)CC2)n1	D3 antag -59.1, TGFb inhibitor inconclusive, S2 tox 10µM, ATXN2 expr inh 10µM, HepG2 viability 12.6µM
CCCS(=O)(=O)c1c(S(=O)(=O)CCC)c2cc(C(C)(C)C)ccn2c1C(=O)c1ccccc1	none (no result: D3 antag)
COc1ccc(CNC(=O)Cc2c(C)c3cc4c(C)coc4c(C)c3oc2=O)cc1	none (no result: D3 antag, S2 tox, ATXN2 expr inh)
COCC(=O)Nc1cc(C(=O)N2CCCC2c2nccs2)c2c(c1)nc(-c1ccncc1)n2C (configuration not stated)	none (no result: D3 antag, DRD3 agonist, TGFb inhibitor, ATXN2 expr inh, HepG2 viability)
CC(=O)c1cc2c(s1)-c1cc(F)ccc1OC2	TGFb inhibitor 7.08µM, ATXN2 expr inh inconclusive (no result: S2 tox)
COc1ccccc1N1CCN(CCN(C(=O)c2ccc(F)cc2)c2ccccn2)CC1	D3 antag -116
Cc1ccccc1Oc1cc(-n2ncc(Cl)c(Cl)c2=O)ncn1	D3 antag -97, TGFb inhibitor 4µM, S2 tox 7.9µM, ATXN2 expr inh 7.9µM, HepG2 viability 7.1µM
CCOc1cccc2c1OC1(C)CC2NC(=O)N1c1cccc(F)c1 (configuration not stated)	D3 antag -51, S2 tox inconclusive
CCn1c2c(c(=N)c3c1CCC3)CCCC2	none
O=C(O)c1cccc(N2C(=O)C=CC2=O)c1	none (no result: ATXN2 expr inh)
C=C(C)C1CC=C(CN2CCC(O)CC2)CC1 (configuration not stated)	D3 antag inconclusive
O=C(Nc1ccc(Oc2ccccc2)cc1)c1csc([C@@H]2O[C@H](CO)[C@H](O)[C@H](O)[C@H]2O)n1	D3 antag -92
O=C(Cc1ccc(NC(=O)N2CCCCc3ccccc32)cc1)NCc1ccccc1Br	S2 tox inconclusive (no result: D3 antag)
CCN1CCN(c2oc(COc3ccc(-c4ccccc4)cc3)nc2C#N)CC1	D3 antag -80, TGFb inhibitor inconclusive
CCOc1ccc(S(=O)(=O)Nc2cccc(-c3ccc(OCC)nn3)c2)cc1	S2 tox inconclusive (no result: D3 antag)
O=C1CCCc2[nH]c(=O)c(C(=O)NCc3ccccc3)cc21	none (no result: D3 antag, DRD3 agonist, S2 tox, ATXN2 expr inh)
O=C(CNC(=O)c1ccccc1)N/N=C/c1ccc([N+](=O)[O-])o1	TGFb inhibitor inconclusive, S2 tox inconclusive (no result: ATXN2 expr inh)
CCOc1ccc(NC(=O)Nc2cccc(C(=O)O)c2)cc1	ATXN2 expr inh 1µM
O=S(=O)(c1ccccc1)c1nc(-c2ccc(Cl)cc2Cl)oc1N1CCCCCC1	DRD3 agonist 61 (no result: D3 antag)
CCn1c(N2CCN(S(=O)(=O)c3ccc(Cl)cc3)CC2)nc2ccccc21	DRD3 agonist 43.6, TGFb inhibitor inconclusive
O=C(CN1CCN(Cc2ccccc2)CC1)N/N=C/c1ccccc1F	none
C=C(C)[C@@H]1CC=C(CN2CCN(Cc3ccccc3)CC2)CC1	D3 antag -65
Cc1nn2c(NCc3ccccn3)cc(C(C)C)nc2c1-c1ccccc1	TGFb inhibitor 11µM, S2 tox inconclusive (no result: ATXN2 expr inh)
Cc1cccc(N2CCN(C(=O)NC3CCCCC3)CC2C)c1 (configuration not stated)	S2 tox inconclusive, ATXN2 expr inh 22.4µM
CCCn1c(=O)n(-c2ccccc2Cl)c(=O)c2sc3ccccc3c21	S2 tox inconclusive (no result: D3 antag)
Cc1ncc2c(c1CNC(=O)c1cncs1)CCN(C(=O)c1csc(-c3cccs3)n1)C2	none (no result: D3 antag, DRD3 agonist, TGFb inhibitor, ATXN2 expr inh, HepG2 viability)
Fc1c(F)c(F)c(N/N=C/c2c[nH]c3ccccc23)c(F)c1F	TGFb inhibitor inconclusive, S2 tox inconclusive
CSc1cccc(NC(=S)N(CCCN2CCC(C)CC2)Cc2cccs2)c1	D3 antag -76, TGFb inhibitor inconclusive
CC(=O)N1CCN(c2ccc(NC(=O)c3ccc(Br)o3)cc2Cl)CC1	none (no result: ATXN2 expr inh)
CN(C)CCCC(C)(O)C(Cc1ccccc1)c1ccccc1 (configuration not stated)	D3 antag -57.6
C#CCOCCOCCOCCNc1nc(N2CCN(C(=O)CCCCCCCCCCNC(=O)Cn3cc(CCCCCN)nn3)CC2)nc(N2CCN(C(=O)CCCCCCCCCCNC(=O)Cn3cc(C[C@@H](C)O)nn3)CC2)n1	TGFb inhibitor inconclusive
CC1CCOC2(O1)C(=O)N(CN1CCN(c3ccccc3F)CC1)c1ccccc12 (configuration not stated)	D3 antag -54
COc1ccc2c(c1)C/C(=C\c1ccc(N(C)C)cc1)C2=O	none (no result: D3 antag, DRD3 agonist, S2 tox, ATXN2 expr inh)
O=C(CSc1ccccc1)Nc1ccc(-c2nc3ccccc3[nH]2)cc1	TGFb inhibitor inconclusive, HepG2 viability 16µM
CCn1c(N2CCN(S(=O)(=O)c3ccc(F)cc3)CC2)nc2ccccc21	none
COc1ccc(OCC(=O)c2c(O)c3ccccc3oc2=O)cc1	D3 antag -113.7
OC(C#CCN1CCCC1)(c1ccccc1)c1cccnc1 (configuration not stated)	none (no result: S2 tox)
COc1ccccc1OCC(=O)NC1CCCc2ccccc21 (configuration not stated)	none
CCN(CC1COc2ccccc2O1)C(=O)CN1C(=O)NC(C)(c2ccc(C)cc2)C1=O (configuration not stated)	none
O=S(=O)(CCNCCc1ccccc1)NC1CCCCC1	D3 antag -84
CN1CCN(C(=O)CCN2C(=O)/C(=C/c3cccc(Br)c3)SC2=S)CC1	D3 antag inconclusive, TGFb inhibitor 18µM, S2 tox inconclusive
